About 83,000 compounds went through this panel and 20% of them were active in at least one assay; those are over-represented in the sample as a whole.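 Assay: single dose, 48 h. Readout: percent growth (0 = no net growth; negative = cell death). Active: <10.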 Unmarked numbers belong to inactive results. Activity calls are given as the source filed them.

Common to all, as to assay: NCI-60 one-dose screen, 48 h (100 = growth as untreated, 0 = no growth, -100 = all killed)
What all share (settings): 10 µM unless noted

Test [1] relates to SK-MEL-2 melanoma.
Test [2] has as its system EKVX NSCLC.
For test [3], the system named is SN12C renal.
Test [4] relates to UO-31 renal.
Test [5] relates to TK-10 renal.
The test system of test [6] is ACHN renal.
Test [7] relates to CAKI-1 renal.
The subject of test [8] is A498 renal.
Test [9] concerns CCRF-CEM leukemia.
Test [10] has as its system MOLT-4 leukemia.
Test [11] concerns RPMI-8226 leukemia.
Test [12] has as its system OVCAR-8 ovarian.
Test [13] relates to OVCAR-5 ovarian.
For test [14], the system named is OVCAR-4 ovarian.
In test [15] the test system is SK-OV-3 ovarian.
Test [16] has as its system IGROV1 ovarian.
For test [17], the system named is OVCAR-3 ovarian.
The subject of test [18] is HS 578T breast.
Test [19] has as its system NCI/ADR-RES ovarian.
Test [20] concerns SR leukemia.

For `C=CCn1c(SCC(=O)Nc2ccc(C(=O)/C=C/c3ccc(Cl)cc3)cc2)nnc1-c1ccc(Br)cc1`, the growth in test [1] was 76.4%; in test [2], 101%; in test [3] it was 80.3%; in test [4], 67.9%; in [5] it was 83.3%; in [6], 78.3%. In addition, the growth was 74.5% in test [7]; 74.6% in test [8]; 79.7% in [9]; 63.1% in [10]; -28.1% (active) in [11]; 57.6% in test [12]. Also, the growth in test [13] was 98%; in test [14], 57.6%; in [15] it was 138%; in test [16], 87.2%; in test [17], 85.5%; in test [18], 71.9%. In test [19], the growth is 74.7%.

As for `O=C(CSc1oc(-c2ccccc2)nc1S(=O)(=O)c1ccccc1)Nc1ccc(F)cc1`, the growth in [1] was 87.6%; in [2] it was 78.2%; in [3], 89%; in test [4], 76.8%; in test [5] it was 91.8%; in test [6] it was 80.2%. Also, the growth was 73.1% in test [7]; 82.6% in test [8]; 84.7% in [9]; 73.3% in test [10]; 55.7% in test [11]; 88.7% in test [12]. For the same compound, the growth in [13] is 87.5%; in test [14], 67.4%; in test [15] it was 95.8%; in test [16] it was 88.9%; in [17] it was 85.7%; in [18], 97.9%. In addition, the growth in [19] is 75.3%.

For `c1cc2c(ccc3[nH]c(-c4ccc5[nH]ncc5c4)c4c(c32)CCCC4)n1`, the growth is 83.6% in [1]; 62.7% in test [2]; 46% in test [3]; 53.3% in [4]; 80.2% in [5]; 32.3% in [6]. Moreover, the growth in test [7] is 69.8%; in [8], 74.3%; in [9], 13.6%; in [10] it was -0.124% (active); in [20] it was -7.05% (active); in test [11], 45.8%. In addition, the growth is 64.4% in [12]; 80.7% in test [14]; 63.4% in test [15]; 67.6% in [16]; 72.5% in test [17]; 75.7% in [18]. In addition, the growth in [19] was 83.2%.

In the case of `COc1ccc(C(=O)Nc2cccc(-c3cc(=O)c4c(OC)c(OC)c(OC)cc4o3)c2)cc1`, the growth in [1] was 61.3%; in test [2] it was 77.3%; in [3], 50%; in [4] it was 26.5%; in test [5], 76.7%; in test [6], 47%. In addition, the growth in test [7] was 57.4%; in test [8] it was 69.3%; in test [9], 27.5%; in [10], 23.3%; in test [11] it was 18.8%; in test [12], 57.9%. Moreover, the growth was 95.6% in test [13]; 62% in test [14]; 108% in [15]; 53.9% in test [16]; 66.8% in test [17]; 42.9% in test [18]. Moreover, in [19], the growth was 60.2%.

With `CC(=O)O[C@@H]1C[C@]2(C(C)C)O[C@@]1(C)[C@@H]1CCC(C)=C1[C@@H]2OC(=O)/C=C/c1ccccc1`, the growth is 89.7% in [1]; 83.5% in test [2]; 48.4% in test [3]; 60.5% in test [4]; 95.4% in test [5]; 34.6% in [6]. For the same compound, the growth in test [7] was 71.3%; in test [8] it was -4.32% (active); in [9], 84.9%; in test [10], 83.8%; in test [11], 76.6%; in [12] it was 67.5%. The growth is 98.1% in test [13]; 79.1% in test [14]; 89.3% in test [15]; 94.9% in [16]; 89.7% in [17]; 20% in [18]. Moreover, the growth in test [19] is 71.9%.

In the case of `CN(C)c1ccc(-c2c(C#N)c(N)nn2C(=O)c2ccc(NC(=O)c3ccccn3)cc2)cc1`, the growth was 105% in test [1]; 91.6% in test [2]; 101% in test [3]; 80.7% in test [4]; 110% in test [5]; 87.2% in test [6]. Further, the growth in test [7] was 77.3%; in test [8], 96.6%; in test [9], 51.5%; in [10], 99.5%; in [20], 98.6%; in test [11], 95.5%. Further, the growth in test [12] is 98.3%; in test [14], 105%; in test [15] it was 108%; in test [16] it was 79.1%; in test [17], 102%; in test [18], 93.9%. Also, the growth in test [19] was 96.4%.

`O=C(Nn1c2c(sc1=NC1CC1)C(=O)c1ccccc1C2=O)c1cc2ccc1CCc1ccc(cc1)CC2`: the growth was 49.5% in [1]; 67.5% in [2]; 30.9% in test [3]; 21.5% in [4]; 115% in test [5]; 25.6% in [6]. Moreover, the growth in [7] was 30.8%; in test [8], 89.4%; in [9] it was 22.6%; in test [10], 8.53% (active); in test [20], 29.4%; in test [11] it was 19.5%. The growth in test [12] is 3.79% (active); in [14] it was 40.5%; in [15], 59.1%; in test [16], 34.6%; in [17], 1.11% (active); in test [18], 46.2%. For the same compound, the growth in test [19] was 17.8%.

For the origin of these results see PubChem BioAssay (NCI).
